# Key:
# [1] = target: T1, MTERF1 73-399::RelA 430-551 (Homo sapiens, UniProt Q99551 SEQ:1-327); assay: cell_activity; HEK293 reporter; reduced but not abolished; details: tags: RelA 430-551 TAD fusion; dsDNA, one strand shown
# T1 chain: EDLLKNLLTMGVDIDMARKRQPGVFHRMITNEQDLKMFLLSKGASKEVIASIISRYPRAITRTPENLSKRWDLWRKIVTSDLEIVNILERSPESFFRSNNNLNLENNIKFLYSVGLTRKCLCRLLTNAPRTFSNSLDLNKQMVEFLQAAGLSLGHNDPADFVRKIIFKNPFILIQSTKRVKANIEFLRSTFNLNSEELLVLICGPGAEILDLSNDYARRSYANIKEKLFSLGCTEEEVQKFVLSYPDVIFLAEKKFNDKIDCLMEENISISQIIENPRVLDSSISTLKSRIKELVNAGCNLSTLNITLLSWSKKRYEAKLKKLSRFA
# [2] = target: T2, MTERF1 104-399::RelA 430-551 (Homo sapiens, UniProt Q99551 SEQ:1-296); assay: as above; details: tags: RelA 430-551 TAD fusion; dsDNA, one strand shown
# T2 chain: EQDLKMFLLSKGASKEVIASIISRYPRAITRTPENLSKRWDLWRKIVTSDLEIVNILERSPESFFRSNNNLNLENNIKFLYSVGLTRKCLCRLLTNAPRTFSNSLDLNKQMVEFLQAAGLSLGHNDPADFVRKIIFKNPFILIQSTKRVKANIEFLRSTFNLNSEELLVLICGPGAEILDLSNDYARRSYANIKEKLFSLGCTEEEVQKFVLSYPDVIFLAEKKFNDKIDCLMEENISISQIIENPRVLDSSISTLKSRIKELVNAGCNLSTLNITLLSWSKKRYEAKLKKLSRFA
sequence,measurement,setting,value
TAAGATGGCAGAGCCCGGTAATTAAGATGGCAGAGCCCGGTAATTAAGATGGCAGAGCCCGGTAATTAAGATGGCAGAGCCCGGTAATTAAGATGGCAGAGCCCGGTAAT,binding signal,[1],~1.5 fold less than MTF
same,binding signal,[2],~1.5 fold less than MTF

# Reference: patent publication US20260200999, “SYNTHETIC TRANSCRIPTION FACTORS” (ETH ZURICH, published 2026)
